This note sets out measurements from ChEMBL document CHEMBL1961873, “Compounds: GSK PKIS; Assays: Nanosyn kinase panel” (2012).

A word on the inhibition: it is the relative decrease from the control value, in per cent.

Assay [1] deals with Tyrosine-protein kinase CSK (Homo sapiens) (UniProt P41240). Conditions: at 1 µM.
For assay [2], the target named is T1, Discoidin domain-containing receptor 2 (Homo sapiens) (UniProt Q16832).
T1 sequence (whole entry): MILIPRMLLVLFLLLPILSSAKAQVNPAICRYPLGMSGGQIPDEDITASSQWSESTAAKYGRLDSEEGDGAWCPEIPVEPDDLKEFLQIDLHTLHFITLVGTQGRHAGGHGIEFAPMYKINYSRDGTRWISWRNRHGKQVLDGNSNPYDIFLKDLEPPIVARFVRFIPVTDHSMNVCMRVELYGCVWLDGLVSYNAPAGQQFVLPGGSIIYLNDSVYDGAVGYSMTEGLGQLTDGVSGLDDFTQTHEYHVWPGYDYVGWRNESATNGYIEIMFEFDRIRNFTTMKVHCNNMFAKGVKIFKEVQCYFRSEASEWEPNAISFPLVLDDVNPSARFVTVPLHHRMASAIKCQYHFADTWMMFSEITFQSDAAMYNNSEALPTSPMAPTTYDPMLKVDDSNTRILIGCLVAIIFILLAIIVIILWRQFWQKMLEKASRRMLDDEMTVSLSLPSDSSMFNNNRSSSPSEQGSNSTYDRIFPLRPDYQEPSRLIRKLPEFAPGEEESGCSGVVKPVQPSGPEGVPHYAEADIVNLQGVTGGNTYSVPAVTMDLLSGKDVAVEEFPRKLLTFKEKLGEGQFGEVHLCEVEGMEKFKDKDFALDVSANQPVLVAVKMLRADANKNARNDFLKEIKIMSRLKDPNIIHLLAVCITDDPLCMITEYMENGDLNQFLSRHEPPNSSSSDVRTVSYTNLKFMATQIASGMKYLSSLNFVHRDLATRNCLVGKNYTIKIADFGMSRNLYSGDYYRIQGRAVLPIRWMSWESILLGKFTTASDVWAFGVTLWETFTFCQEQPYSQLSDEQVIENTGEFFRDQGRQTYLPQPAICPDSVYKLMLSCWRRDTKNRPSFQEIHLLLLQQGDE
Conditions: at 0.1 µM.

Assay [3] concerns the target T1, Discoidin domain-containing receptor 2 (Homo sapiens). Conditions: at 1 µM.
In assay [4] the target is Epidermal growth factor receptor (Homo sapiens) (UniProt P00533). Conditions: at 0.1 µM.
Epidermal growth factor receptor (Homo sapiens), sequence (P00533 whole entry): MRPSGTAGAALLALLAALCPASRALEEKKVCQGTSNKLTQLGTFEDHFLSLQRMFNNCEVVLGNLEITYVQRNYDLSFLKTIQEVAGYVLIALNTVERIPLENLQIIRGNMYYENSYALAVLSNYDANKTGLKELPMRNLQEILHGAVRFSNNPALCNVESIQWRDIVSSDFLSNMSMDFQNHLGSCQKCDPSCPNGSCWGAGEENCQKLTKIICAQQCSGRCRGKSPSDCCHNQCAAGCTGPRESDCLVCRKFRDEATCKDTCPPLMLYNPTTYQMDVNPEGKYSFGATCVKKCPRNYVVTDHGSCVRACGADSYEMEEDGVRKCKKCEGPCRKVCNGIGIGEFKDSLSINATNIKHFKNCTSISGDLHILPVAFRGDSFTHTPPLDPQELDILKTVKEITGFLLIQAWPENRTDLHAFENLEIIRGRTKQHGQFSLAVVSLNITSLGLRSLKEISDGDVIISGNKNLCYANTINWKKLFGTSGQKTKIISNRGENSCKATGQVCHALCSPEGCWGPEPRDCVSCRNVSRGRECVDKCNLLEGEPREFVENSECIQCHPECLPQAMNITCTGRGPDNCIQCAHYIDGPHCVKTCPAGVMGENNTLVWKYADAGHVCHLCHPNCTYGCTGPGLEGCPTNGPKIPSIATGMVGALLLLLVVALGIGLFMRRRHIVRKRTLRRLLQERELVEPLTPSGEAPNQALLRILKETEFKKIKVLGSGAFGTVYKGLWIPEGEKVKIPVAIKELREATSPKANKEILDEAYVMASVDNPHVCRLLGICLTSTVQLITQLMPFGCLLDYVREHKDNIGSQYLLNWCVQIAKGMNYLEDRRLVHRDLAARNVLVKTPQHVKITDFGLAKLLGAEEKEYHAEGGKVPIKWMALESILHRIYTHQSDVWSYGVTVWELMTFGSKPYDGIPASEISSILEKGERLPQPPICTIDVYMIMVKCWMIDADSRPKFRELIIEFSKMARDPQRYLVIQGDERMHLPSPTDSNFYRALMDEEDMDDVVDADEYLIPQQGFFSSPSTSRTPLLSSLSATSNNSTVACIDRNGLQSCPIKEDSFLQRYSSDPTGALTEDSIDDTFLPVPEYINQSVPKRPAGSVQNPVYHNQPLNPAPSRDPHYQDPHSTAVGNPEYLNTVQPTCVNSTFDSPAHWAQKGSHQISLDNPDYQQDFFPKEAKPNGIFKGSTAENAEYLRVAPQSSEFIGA
Assay [5] has the same target. Conditions: at 1 µM.
Assay [6] has as its system Epidermal growth factor receptor (Homo sapiens), P00533 [L858R]. Conditions: at 0.1 µM.
The test system is the same in assay [7]. Particulars: at 1 µM.
The subject of assay [8] is Epidermal growth factor receptor (Homo sapiens), P00533 [L861Q]. Conditions: at 0.1 µM.
Assay [9] shares this test system. Particulars: at 1 µM.
In assay [10] the test system is Epidermal growth factor receptor (Homo sapiens), P00533 [T790M]. Conditions: at 0.1 µM.

Tyrosine-protein kinase CSK (Homo sapiens), sequence (P41240 2-450 limits assumed): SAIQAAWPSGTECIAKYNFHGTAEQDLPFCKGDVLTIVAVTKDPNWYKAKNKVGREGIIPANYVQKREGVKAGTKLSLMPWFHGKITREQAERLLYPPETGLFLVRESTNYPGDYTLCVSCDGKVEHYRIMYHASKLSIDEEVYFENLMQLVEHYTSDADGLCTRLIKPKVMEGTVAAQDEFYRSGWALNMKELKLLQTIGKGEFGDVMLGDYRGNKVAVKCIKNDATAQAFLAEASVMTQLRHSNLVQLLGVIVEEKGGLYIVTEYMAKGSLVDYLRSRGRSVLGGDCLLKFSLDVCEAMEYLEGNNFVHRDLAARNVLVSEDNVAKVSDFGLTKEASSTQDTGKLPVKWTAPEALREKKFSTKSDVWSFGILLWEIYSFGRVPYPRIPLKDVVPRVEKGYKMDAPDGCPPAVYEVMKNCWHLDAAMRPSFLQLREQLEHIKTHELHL
Epidermal growth factor receptor (Homo sapiens), P00533 [L861Q], sequence (P00533 whole entry L861Q): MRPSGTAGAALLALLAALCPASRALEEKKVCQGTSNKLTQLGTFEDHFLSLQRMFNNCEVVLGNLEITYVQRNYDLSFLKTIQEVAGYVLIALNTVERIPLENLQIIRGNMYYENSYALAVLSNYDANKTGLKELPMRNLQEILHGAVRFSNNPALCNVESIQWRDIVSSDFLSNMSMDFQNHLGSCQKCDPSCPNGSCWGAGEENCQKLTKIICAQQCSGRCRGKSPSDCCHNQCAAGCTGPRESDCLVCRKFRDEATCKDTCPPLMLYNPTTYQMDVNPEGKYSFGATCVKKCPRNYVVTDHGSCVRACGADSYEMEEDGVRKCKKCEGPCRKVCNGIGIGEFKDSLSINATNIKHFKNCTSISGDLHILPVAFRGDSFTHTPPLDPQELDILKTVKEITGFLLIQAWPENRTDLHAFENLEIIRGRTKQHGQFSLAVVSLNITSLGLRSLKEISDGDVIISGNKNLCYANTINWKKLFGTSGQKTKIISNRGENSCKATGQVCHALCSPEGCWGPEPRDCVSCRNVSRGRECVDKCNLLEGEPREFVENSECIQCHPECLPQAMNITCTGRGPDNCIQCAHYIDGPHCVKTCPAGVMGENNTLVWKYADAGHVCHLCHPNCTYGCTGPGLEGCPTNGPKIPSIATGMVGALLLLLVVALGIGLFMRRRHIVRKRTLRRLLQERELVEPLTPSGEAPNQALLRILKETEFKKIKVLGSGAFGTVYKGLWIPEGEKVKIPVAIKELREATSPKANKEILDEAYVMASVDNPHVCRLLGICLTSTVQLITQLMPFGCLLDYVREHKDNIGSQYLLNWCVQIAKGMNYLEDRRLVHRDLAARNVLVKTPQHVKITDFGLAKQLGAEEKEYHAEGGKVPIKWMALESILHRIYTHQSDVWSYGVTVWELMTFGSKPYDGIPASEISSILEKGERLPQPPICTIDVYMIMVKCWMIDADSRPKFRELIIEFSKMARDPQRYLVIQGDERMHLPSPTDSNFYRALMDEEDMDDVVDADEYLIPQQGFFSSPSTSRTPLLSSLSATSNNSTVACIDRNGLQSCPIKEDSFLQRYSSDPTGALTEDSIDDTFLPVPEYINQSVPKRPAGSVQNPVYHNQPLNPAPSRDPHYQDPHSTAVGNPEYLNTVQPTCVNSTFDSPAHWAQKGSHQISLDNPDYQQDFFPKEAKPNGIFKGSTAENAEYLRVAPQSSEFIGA
Epidermal growth factor receptor (Homo sapiens), P00533 [L858R], sequence (P00533 whole entry L858R): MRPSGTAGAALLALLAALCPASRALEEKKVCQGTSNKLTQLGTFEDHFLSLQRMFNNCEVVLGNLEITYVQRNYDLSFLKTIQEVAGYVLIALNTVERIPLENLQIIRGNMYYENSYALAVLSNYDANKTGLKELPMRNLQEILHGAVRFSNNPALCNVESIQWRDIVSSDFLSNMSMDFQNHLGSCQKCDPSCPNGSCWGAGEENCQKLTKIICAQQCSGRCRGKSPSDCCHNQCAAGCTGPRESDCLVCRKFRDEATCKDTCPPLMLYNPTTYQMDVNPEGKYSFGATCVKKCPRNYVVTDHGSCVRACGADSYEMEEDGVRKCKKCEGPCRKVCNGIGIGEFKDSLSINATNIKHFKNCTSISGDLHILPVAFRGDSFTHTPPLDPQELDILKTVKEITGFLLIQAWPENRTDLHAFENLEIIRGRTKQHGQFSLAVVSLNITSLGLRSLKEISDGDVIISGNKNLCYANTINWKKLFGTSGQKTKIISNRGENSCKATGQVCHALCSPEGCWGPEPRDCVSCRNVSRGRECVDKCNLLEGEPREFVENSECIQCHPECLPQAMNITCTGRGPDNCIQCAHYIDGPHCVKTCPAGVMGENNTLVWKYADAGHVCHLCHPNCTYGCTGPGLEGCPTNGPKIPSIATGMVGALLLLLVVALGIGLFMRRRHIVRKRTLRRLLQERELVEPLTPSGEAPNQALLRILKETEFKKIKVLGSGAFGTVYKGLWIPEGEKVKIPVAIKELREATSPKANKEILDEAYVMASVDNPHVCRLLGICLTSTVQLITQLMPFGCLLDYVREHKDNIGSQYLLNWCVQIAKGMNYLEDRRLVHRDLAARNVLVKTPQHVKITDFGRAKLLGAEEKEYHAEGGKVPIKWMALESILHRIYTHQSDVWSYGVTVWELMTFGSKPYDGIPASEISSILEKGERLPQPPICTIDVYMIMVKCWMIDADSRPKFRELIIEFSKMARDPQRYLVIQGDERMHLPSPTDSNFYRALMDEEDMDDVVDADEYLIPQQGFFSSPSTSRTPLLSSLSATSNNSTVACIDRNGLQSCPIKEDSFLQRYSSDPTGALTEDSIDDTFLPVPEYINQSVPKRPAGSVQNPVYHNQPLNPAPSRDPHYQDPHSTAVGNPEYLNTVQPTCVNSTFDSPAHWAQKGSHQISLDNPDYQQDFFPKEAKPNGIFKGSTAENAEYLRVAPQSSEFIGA

As to `CC1=C(C(=O)Nc2ccc3[nH]ncc3c2)C(c2ccc3ccccc3c2)CC(=O)N1` (centres undefined), the inhibition in [1] was found to be 8.49%; in [2] it was 1.3%; in assay [3], 0.24%; in assay [4], 1.29%; in [5], 5.76%; in assay [6], 3.81%. The inhibition worked out at 6.61% in [7], 2.89% in assay [8], 1.33% in [9] and 1.06% in assay [10].
In the case of `Nc1ncnc2occ(-c3ccc(NC(=O)Nc4cc(C(F)(F)F)cc(C(F)(F)F)c4)cc3)c12`, the inhibition turned out to be 20.6% in assay [1]; 67.7% in [2]; 84.4% in assay [3]; 0.56% in [4]; 0.39% in assay [5]; 1.34% in assay [6]. For the same molecule, the inhibition in [7] is -2.77%; in assay [8] it was 2.29%; in assay [9] it was -2.09%; in assay [10], 1.48%.
Consider `CC1=C(C(=O)Nc2ccc3[nH]ncc3c2)C(c2ccc(F)cc2)NC(=O)N1` (centres undefined), for which the inhibition was 1.35% in assay [1]; 0.44% in [2]; 0.08% in assay [3]; -0.6% in [4]; 1.27% in assay [5]; 3.85% in assay [6]. For the same molecule, the inhibition came to 4.77% in [7], 2.31% in [8], 1.33% in assay [9] and 0.71% in assay [10].
Turning to `CCn1c(-c2nonc2N)nc2cnc(Oc3cccc(NC(=O)c4ccc(OCCN5CCOCC5)cc4)c3)cc21`, the inhibition in [1] was 2.94%; in [2], 1.27%; in [3], -0.68%; in assay [4] it was 1.37%; in [5] it was 3%; in assay [6], 1.72%. For the same molecule, the inhibition in assay [7] stood at 2.23%; in assay [8] it was 2.62%; in assay [9] it was 2.57%; in assay [10], 0.97%.
For the molecule `CCn1c(-c2nonc2N)nc2c(C#CC(C)(C)O)nc(OC[C@@H](N)c3ccccc3)cc21`, the inhibition in assay [1] was -2.13%; in assay [2], 4.51%; in assay [3] it was 12.2%; in assay [4], 0.44%; in [5], 3.81%; in assay [6], -1.04%. The inhibition in assay [7] was -2.49%; in [8], -1.53%; in assay [9] it was -1.51%; in assay [10] it was -1.77%.
For the molecule `COc1cc2ncn(-c3cc(OCc4ccccc4C(F)(F)F)c(C(N)=O)s3)c2cc1OC`, the inhibition in assay [1] amounted to 9.28%; in [2] it was 7.36%; in assay [3], 7.43%; in [5], 3.5%; in assay [6], 2.54%; in assay [7] it was 13.5%. Further, the figures for the inhibition in assay [8], in assay [9] and in assay [10] were 3.75%, 4.35% and 2%, respectively.
Consider `COc1ccc(-c2ccncc2)cc1C(N)=O`, for which the inhibition in [1] came to 2.12%; in assay [2] it was 2.19%; in assay [3], 2.53%; in assay [4], 4.47%; in [5] it was 4.86%; in assay [6], 5.16%. The inhibition stood at 4.73% in [7], 4.48% in assay [8], 6.9% in [9] and 0.43% in assay [10].
Take `CN(C)c1cc2c(Nc3ccc4nc(Cc5ccccc5)[nH]c4c3)ncnc2cn1`: the inhibition is 55.3% in assay [1]; 3.16% in [2]; 7.23% in assay [3]; 66.6% in [4]; 77.6% in assay [5]; 16.1% in assay [6]. The inhibition was 48.1% in assay [7], 27.3% in [8], 40.3% in assay [9] and 3.48% in [10].
Turning to `Cc1cc(O)cc(C)c1/C=C/c1cncc(-c2nn[nH]n2)c1`, the inhibition in assay [1] is 43.4%; in assay [2], 1.73%; in [3], 6.08%; in [4], -1.53%; in assay [5], 15.8%; in [6] it was 10.4%. For the same molecule, the inhibition in [7] turned out to be 56.9%; in assay [8], 3.95%; in [9], 21.2%; in assay [10], 2.17%.
Regarding `O=C(Nc1n[nH]c2nc(-c3ccco3)c(Br)cc12)C1CC1`, the inhibition in [1] was found to be 4.14%; in assay [2], 0.37%; in assay [3], 2.85%; in [4] it was 2.5%; in assay [5], 5.12%; in assay [6], 3.62%. Besides, the inhibition is 0.54% in [7], 0.96% in assay [8], 1.89% in [9] and 1.4% in assay [10].
As for `NC(=O)c1ccc(-c2nc(-c3ccccn3)c(-c3ccc4c(c3)OCO4)[nH]2)cc1`, the inhibition was determined as 6.81% in assay [1]; 2.6% in [2]; 4.42% in assay [3]; 2.11% in assay [4]; 4.7% in assay [5]; 4.74% in assay [6]. Also, the inhibition in [7] is 3.79%; in [8] it was 2.1%; in assay [9] it was 2.01%; in assay [10], -0.51%.
On to `COC(=O)Nc1nc2cc(Oc3cccc(NC(=O)Nc4cc(C(F)(F)F)ccc4F)c3)ccc2[nH]1`, for which the inhibition in [1] was 2.36%; in assay [2] it was 13.2%; in [3] it was 68.6%; in assay [4], 0.87%; in [5], 1.45%; in assay [6], -1.54%. Further, the inhibition in [7] was 1.41%; in assay [8] it was -1.86%; in [9], -4.32%; in [10], -1.19%.
For the molecule `COc1cccc(-n2ncc3c(N/N=C/c4cccc(F)c4)ncnc32)c1`, the inhibition in assay [1] came to 4.81%; in [2] it was 1.22%; in assay [3], 2.49%; in assay [4], 0.53%; in [5], 8.49%; in assay [6], 6.62%. For the same molecule, the inhibition is 37.9% in [7], 2.52% in assay [8], 7.42% in assay [9] and -0.78% in assay [10].
As for `CCn1c(-c2nonc2N)nc2c(N3CCCC3)nccc21`, the inhibition is -3.39% in [1]; 0.93% in assay [2]; 1.39% in assay [3]; 9.47% in assay [4]; 13% in [5]; -0.34% in assay [6]. The inhibition in assay [7] was -1.9%; in assay [8], 0.82%; in assay [9] it was 2.63%; in assay [10], -1.01%.
Turning to `COc1cc(C=NNc2ncnc3c2cnn3-c2ccccc2)ccc1O`, the inhibition worked out at 5.56% in assay [1]; 5.59% in assay [2]; 13.6% in assay [3]; 6.29% in assay [4]; 36.2% in [5]; 27.3% in assay [6]. For the same molecule, the inhibition in assay [7] amounted to 79.6%; in [8], 6.66%; in [9], 38.2%; in assay [10], 0.71%.
On to `O=C1NC(=O)C(c2ccccc2Cl)=C1Nc1cccc(O)c1`, for which the inhibition is 3.08% in [1]; -0.34% in assay [2]; -0.1% in assay [3]; 2.49% in [4]; 5.23% in [5]; 3.81% in assay [6]. The inhibition in assay [7] amounted to 3.71%; in assay [8], 0.72%; in [9] it was 3.71%; in [10] it was 1.27%.
